# CHX counter-1: counter-screen hit for Shiga toxin inhibitors, cycloheximide. actives 12% (n = 300,000). cell reporter, cycloheximide protein synthesis inhibition counterscreen. max response, %; in the data active means max response mostly above about 13%, no sharp cut-off; inactive means mostly below about 14%; further: read at 38.3 µM for the half of the compounds with a filed dose; 0% is about no effect
# Shiga toxin inh: Shiga toxin inhibition; actives 9.2% (n = 290,000); Vero cells, Shiga toxin protein synthesis inhibition reporter; AID 2315; inhibition, % at 38.7 µM; in the data active means inhibition mostly above about 28%, no sharp cut-off; inactive means mostly below about 43%; further: 0% is about no effect
# LASV entry inh: blocks Lassa virus binding to or entry into cells; Lassa virus pseudotype entry inhibition, cell reporter; Potency, µM (highest dose often 37.9 µM), inactives show at the top dose activity change, negative = inhibition, usual class: inhibitors; actives 1.2% (n = 300,000); AID 540256; calls by dose curve; tested in HEK293 cells; further: potency means the concentration at half of the fitted maximal effect; on the % scale 0 is the no-effect control and ±100 the full control effect; nearly all actives have a fitted effect of over 50% in size
# MARV entry inh: Marburg virus entry inhibition. Marburg virus pseudotyped entry inhibition, cell reporter. Potency, µM (highest dose often 37.8 µM), for inactives: at the highest dose activity change, negative = inhibition, usual class: inhibitors. actives 1.8% (n = 300,000); calls by dose curve; tested in HEK293 cells; further: potency means the concentration at half of the fitted maximal effect; on the % scale 0 is the no-effect control and ±100 the full control effect
# CHX counter-2: counter-screen for Shiga toxin inhibitors: cycloheximide protein synthesis block; Cycloheximide counterscreen, protein synthesis reporter, Shiga toxin assay; actives 3% (n = 510); shares compounds with Shiga toxin inh; Potency, µM (titrated, usually from 38.3 µM), for the others: at the highest dose activity (activation), hits mostly activators; calls by dose curve; further: potency means the concentration at half of the fitted maximal effect; 0% is about no effect
# * = called active by the depositor; ? = inconclusive; / = no result given; + = active, no number; [ ] = another dose, or the depositor's remark. Rows were chosen to be rich in hits. Some 12% of all compounds tested hit in one or more screens of this group.
SMILES,CHX counter-1,Shiga toxin inh,LASV entry inh,MARV entry inh,CHX counter-2
C/C(Cn1cnc([N+](=O)[O-])n1)=N\NC(=O)c1ccccc1F,/,/,?,25.6%,/
CCc1nc2ccccc2c(=O)n1NCCc1ccccc1,-0.7,49.1*,-1.0%,-24.1%,3.7%
O=C(CNC(=O)c1ccc(Cl)cc1)NNc1c(F)c(F)cc(F)c1F,/,/,3.2%[46.1 µM],-9.6%[46.1 µM],/
Cc1ccc(/C(O)=C2\C(=O)C(=O)N(c3cc(C)on3)C2c2cccc(Br)c2)cc1 (stereo not drawn),2.4,39.1*,8.0%,1.7%,-3.4%
Cc1cc(N2C(=O)C(O)=C(C(=O)c3cccs3)C2c2cccc(Br)c2)no1 (stereo not drawn),-0.8,-8.2,-4.2%,-5.7%[46.1 µM],/
Cc1cccc(NC(=O)CSc2cccc3cccnc23)c1C,-2.6,/,-7.9%[46.1 µM],16.0%[46.1 µM],/
COc1ccccc1C=NN=C(N)C(N)=NN=Cc1ccccc1OC,/,/,-8.9%,2.0%,/
OC[C@@H]1O[C@@H](Oc2ccc(O)cc2)[C@H](O)[C@@H](O)[C@@H]1O,-1.7,8.2,/,/,/
COc1cccc(Oc2ccc(N)cn2)c1,8.9,29.0*,12.8%,26.1%,1.5%
Cn1cc(Br)c(C(=O)N2CCc3ccccc32)n1,8.7,+,8.7%,9.0%,6.4%
COc1ccccc1CN(Cc1cccnc1)S(=O)(=O)c1ccc(-n2cnnn2)c(OC)c1,1.5,47.4*,0.2%[46.1 µM],7.2%[46.1 µM],-1.8%
Cc1cc(Cl)ccc1NC(=O)CN1CCC(C(O)(c2ccccc2)c2ccccc2)CC1,-5.2,122.3*,?,?,-2.1%
CCc1ccc2[nH]c(=O)c(CN(Cc3ccccc3OC)Cc3nnnn3Cc3ccco3)cc2c1,7.5,8.3,?,?,/
Cc1ccc(-n2c(C)cc(/C=C3\NC(=O)NC3=O)c2C)c(C)c1,12.8,1.4,?,-14.3%,/
Cc1c(NC(=O)c2ccc3c(c2)OCO3)cccc1-c1nc2ccccc2o1,7.9,39.2*,20.6µM*,20.6µM*,3.6%
CCn1c(O)c(C2=NCCCC2)c2ccccc21,-1.4,125.0*,9.7%,?,1.5%
Cc1ccc(C)n1-c1ccc(NC(=O)c2ccccc2)cc1,7.1,32.2*,?,?,?
CC1(C)N=C(N)NC(Nc2ccc(Br)cc2)=N1,6.9,-16.0,8.6%,-5.1%,/
Cc1ccc(S(=O)(=O)N(CC(=O)NCC2CCCO2)Cc2ccc(F)cc2)cc1 (stereo not drawn),-0.5,-4.0,-11.2%,-0.1%,/
CSCCC(NC(=O)c1cccc(C)c1)C(=O)OCC(=O)Nc1c(C)nn(-c2ccccc2)c1C (stereo not drawn),/,/,11.5%,-6.4%[46.1 µM],/
Cc1cccc(C)c1NC(=O)N1CCN(c2nc3ccccc3s2)CC1,1.0,24.2,?,?,/
CS(=O)(=O)CC[C@H](C(=O)n1nnc2ccccc21)N1C(=O)c2ccccc2C1=O,/,/,/,-4.8%[46.1 µM],/
Cc1nc(-c2ccccc2)sc1C1(C)CC(c2cccc([N+](=O)[O-])c2)=NO1 (stereo not drawn),1.2,30.1*,/,/,1.1%
Cc1ccc(NC2=NCC(=O)N2C2CCCC2)cc1,7.2,57.9*,20.3%[46.1 µM],1.9%[46.1 µM],-1.9%
COc1ccc(Cn2nnnc2C(C(C)C)N(Cc2ccco2)Cc2cccs2)cc1 (stereo not drawn),7.5,44.3*,?,?,0.4%
SMILES,CHX counter-1,Shiga toxin inh,LASV entry inh,MARV entry inh,CHX counter-2
Cc1nn(C(C)C(=O)NC2CCC(C)CC2)c(=O)c2nn(-c3ccccc3)c(C)c12 (stereo not drawn),-1.7,30.6*,/,/,?
O=C(NCCN1CCNC1=O)C1CCC(=O)N(Cc2cccc(C(F)(F)F)c2)C1 (stereo not drawn),1.7,-6.2,/,/,/
Cc1cc(C)nc(SCC(=O)Nc2cc(C)on2)n1,10.2,119.1*,1.3%,1.3%,-0.9%
CN(C)/C=C/C(=O)c1ccc(Cl)cc1,8.9,-5.2,1.5%,29.0%,/
N#CCc1nn(-c2ccccc2)c2ncnc(N)c12,-1.2,8.7,/,/,/
Cc1nc(C(F)(F)F)ccc1C(=O)NN1CCOCC1,-3.0,-0.8,?,28.6%,/
Cc1noc(/C=C/c2ccco2)c1S(=O)(=O)N1CCC(C(=O)N(C)Cc2ccccc2)CC1,12.9,40.1*,-8.2%,-7.0%,?
Cc1ccc(Cl)cc1NC(=O)C(=O)N/N=C/c1ccc2c(c1)OCO2,-3.1,-11.2,/,/,/
COc1ccc(C(=O)NNC(=O)CSc2nnc(C3CC3)n2C)cc1,-5.7,14.8,24.0%,-23.4%[46.1 µM],/
CC1=C[C@@H](C)O[C@@]2(C1)C(=O)Nc1cccc(Br)c12,/,/,?,0.6%[14.2 µM],/
Cc1ccc(C(=O)CSc2nnnn2C(C)C)c(C)c1,1.3,33.3*,7.08µM*,5.62µM*,0.318µM*
CN1CCC(OC(=O)c2cccc(Cl)c2)CC1,12.8,-14.3,-5.6%,?,/
COc1cccc(OC)c1OCCCOc1ccc(C)cc1Br,6.8,22.0*,1.3%,?,2.5%
CCOc1ccc2nc(NC(=O)CN3CCN(c4ccccn4)CC3)sc2c1,13.5,55.7*,-13.3%,?,3.7%
CCOc1ccc(N2C(=O)/C(=C/c3ccccn3)SC2=S)cc1,-2.0,-3.6,10.7%,1.0%,/
CCc1nn(CC(=O)NCCc2ccc(Cl)cc2)c(=O)c2cc3ccccc3n12,/,/,/,-15.2%[46.1 µM],/
O=C(COC(=O)/C=C/c1ccccc1)Nc1ccccc1Br,10.2,-9.3,?,0.2%,/
COC(=O)C1=C(C(=O)OC)[C@@H]2N(C)c3ccccc3[C@@]23CCC(=O)N(Cc2cc(OC)c(OC)c(OC)c2)C3=N1,/,/,/,-11.8%[14.2 µM],/
O=C(NCCc1ccccc1)C1CCCN1S(=O)(=O)c1ccccc1 (stereo not drawn),8.1,21.9*,6.6%[46.1 µM],-0.8%[46.1 µM],4.3%
O=C(NCc1ccco1)c1noc2c1CCCC2,10.4,41.9*,?,4.4%,?
CCOC(=O)c1c(C2COc3ccccc3O2)csc1NC(=O)c1ccco1 (stereo not drawn),-1.2,25.8*,-8.9%,-43.5%,-4.1%
COc1ccc(-n2c(SCC(=O)NC3CCCCC3)nc3c([nH]c4ccccc43)c2=O)cc1,/,/,11.6%[46.1 µM],/,/
Cc1ccc2[nH]c(=O)c(CN(CCCN3CCOCC3)C(=O)Nc3ccc(Cl)cc3)cc2c1,8.8,48.0*,-28.5%,?,-0.3%
CCC(C)C1C(C#N)=C(N)OC2=C1C(=O)CC(C)(C)C2 (stereo not drawn),-2.1,14.0*,/,/,-1.5%
Cc1nn(-c2ccc(C(=O)O)cc2)c2c1C(=O)CC(C)(C)C2,-1.7,80.9*,-0.3%,3.5%[46.1 µM],-4.8%
CCc1ccccc1NC(=O)Cn1nnc(-c2cccs2)n1,-3.6,48.5*,21.9%,-21.4%,0.2%
CN(C)S(=O)(=O)c1ccc(C(=O)OCC(=O)c2ccc3c(c2)NC(=O)CO3)cc1,2.1,42.3*,18.9%,20.3%[46.1 µM],-2.9%
CCOC(=O)C1=C(O)/C(=C\c2ccc(CNC(=O)C(=O)Nc3ccccc3)o2)N=C1C,4.1,42.3*,-10.3%,27.6%,0.6%
CC(=O)c1cccc(NC(=O)/C(=C/c2ccco2)NC(=O)c2ccco2)c1,2.0,27.3*,21.1%[46.1 µM],-12.5%[46.1 µM],6.0%
CC(=O)Nc1ccc(Oc2ccc(-c3noc(C)n3)cc2)cc1,12.1,81.8*,-1.3%,2.2%,-0.3%

# Compound activity as filed in PubChem.
